Only some compounds are listed: those with a hit (about 19% of all), similar ones and a draw of the others.
HepG2 viability: HepG2 cytotoxicity, counter-screen for TGF-b inhibitors. Potency, µM (series often up to 46.1 µM), most hits filed as cytotoxic. 410,000 tested, 0.76% active. HepG2 CAGA-GFP viability, ATP luminescence, 18 h. AID 588856
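HepG2 CAGA-GFP cells (1000/well, DMEM with 1% FBS) received compound, then TGF-beta at 500 pg/mL final, and were incubated 18 hours at 37 degrees C. Viability was read by CellTiter-Glo luminescence. Media-only wells were set as complete cell-killing and DMSO as no toxicity.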
IL-1B inflam inh: inflammasome signaling inhibition, IL-1 beta readout | THP-1 LPS/ATP IL-1B secretion, AlphaLISA, 16 h; hits give low values | activity change, % at 57.5 µM | 360,000 tested, 4.7% active | AID 743279; in the data active means activity change below about -50%; inconclusive means mostly about -30% to -49%
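Secreted IL-1B measured by AlphaLISA bead assay after 16 h compound exposure of THP-1 cells; compounds (final up to 57.5 uM) added 1 h before LPS (250 ng/mL) and ATP (1.25 mM) stimulation; lower signal means less secretion.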
TGFb inhibitor: blocks TGF-b signaling; HepG2 CAGA-GFP TGF-b/SMAD3 reporter, GFP fluorescence, 18 h; TGF-beta stimulated, 500 pg/mL final; Potency, µM (highest dose often 46.1 µM), usual class: inhibitors; 410,000 tested, 1.2% active; further: nearly all actives have a fitted effect of over 65% in size
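HEPG2 CAGA-GFP reporter cells (1000/well, DMEM with 1% FBS) received compounds, then recombinant TGF-beta at 500 pg/mL final for 18 hours at 37 degrees C. Per-cell GFP summed per well was normalised to unstimulated and stimulated DMSO controls before curve fitting.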
S-ASM inh: inhibitors of human secretory acid sphingomyelinase; 340,000 tested, 0.006% active; AID 504937; placental ASM, HMU-PC fluorogenic substrate, 60 min; P17405; Potency, µM (titrated, usually from 57.5 µM), hits mostly inhibitors
Target sequence (P17405 47-631 limits assumed): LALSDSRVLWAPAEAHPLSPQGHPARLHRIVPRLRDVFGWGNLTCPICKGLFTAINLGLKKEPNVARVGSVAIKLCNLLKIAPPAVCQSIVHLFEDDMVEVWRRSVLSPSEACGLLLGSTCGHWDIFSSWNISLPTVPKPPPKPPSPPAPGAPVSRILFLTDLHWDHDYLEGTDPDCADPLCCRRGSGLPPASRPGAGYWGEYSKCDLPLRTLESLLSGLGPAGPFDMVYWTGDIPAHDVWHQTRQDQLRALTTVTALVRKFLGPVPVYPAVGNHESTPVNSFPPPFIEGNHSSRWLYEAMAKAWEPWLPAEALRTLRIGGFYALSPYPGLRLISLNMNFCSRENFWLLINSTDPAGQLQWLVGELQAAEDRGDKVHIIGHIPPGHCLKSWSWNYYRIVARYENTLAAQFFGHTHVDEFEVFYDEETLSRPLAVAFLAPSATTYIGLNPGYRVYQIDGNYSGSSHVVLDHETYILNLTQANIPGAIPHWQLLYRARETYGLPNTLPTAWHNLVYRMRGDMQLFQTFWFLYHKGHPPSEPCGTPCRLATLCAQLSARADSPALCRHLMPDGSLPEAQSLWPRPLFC
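Fluorogenic HMU-PC substrate (9 uM final) is turned over by placental ASM in 60 min at 37 C after a 10 min compound preincubation. Reaction ended by alkaline stop (pH 10), with fluorescence read at 386/447 nm.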
DT40 TDP1 CPT: growth inhibition of DT40 Tdp1-/-;hTDP1 cells with camptothecin (screen for TDP1 inhibitors); chicken DT40 Tdp1-/-;hTDP1 cells + 20 nM CPT, ATP luminescence, 48 h; 420,000 tested, 12% active; Potency, µM (top dose mostly 46.2 µM), hits mostly inhibitors; further: nearly all actives have a fitted effect of over 55% in size
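Chicken DT40 Tdp1-/- cells complemented with human TDP1, 400 cells/well, exposed to compounds plus 20 nM camptothecin for at least 48 h at 37 C; viability read as ATP content by CellTiter-Glo luminescence.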
DT40 TDP1 no CPT: qHTS for Inhibitors of human tyrosyl-DNA phosphodiesterase 1 (TDP1): qHTS in cells in absence of CPT. Potency, µM (series often up to 46.2 µM), most hits filed as inhibitors. DT40 Tdp1-/- hTDP1 cells, no CPT, ATP luminescence, 48 h. AID 686978, 2013. 420,000 tested, 15% active; further: nearly all actives have a fitted effect of over 55% in size
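Chicken DT40 Tdp1-/- cells stably complemented with human TDP1 were seeded at 400 cells/well with DMSO in place of 20 nM camptothecin. After compound pinning, cells grew at least 48 hr at 37 °C; viability read by CellTiter-Glo luminescence.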
Large screens that a line does not name were inactive. Unless noted, the call rests on the fitted dose curve; in most records, active means well fitted curve in the direction sought with a large enough effect; inconclusive means small, poorly fitted or top-dose-only effect, or another doubt; inactive means no such curve, though single readings can be large; an effect the other way counts as inactive or inconclusive.

CCCC[C@@H]1C=C(C(=O)O)[C@H](c2ccc(C#N)cc2)N1S(=O)(=O)c1ccc(C)cc1	none
O=C(NC(=S)NCc1ccc(Cl)cc1)c1ccco1	IL-1B inflam inh -100.9, DT40 TDP1 CPT inconclusive, DT40 TDP1 no CPT inconclusive
Cc1ccc(S(=O)(=O)N2CCCCC2CCNC(=O)C(=O)Nc2ccccc2F)cc1 (stereo unspecified)	DT40 TDP1 CPT 6.51µM, DT40 TDP1 no CPT 5.8µM
COc1ccc(OCC(O)CN2CCC(CN3C(=O)c4cccc5cccc(c45)C3=O)CC2)cc1 (stereo unspecified)	TGFb inhibitor inconclusive, DT40 TDP1 CPT 13µM, DT40 TDP1 no CPT 21µM (no result: IL-1B inflam inh)
CCN(CC)CCN(CC)c1ccc(/C=C/c2ccnc3ccccc23)cc1	TGFb inhibitor inconclusive, DT40 TDP1 no CPT 4.5µM (no result: IL-1B inflam inh, S-ASM inh)
CCCC[C@@H]1C[C@H]1[C@@H](NC(=O)c1cccs1)c1ccc(C(F)(F)F)cc1	DT40 TDP1 CPT inconclusive, DT40 TDP1 no CPT 20.6µM
Cc1ccccc1NC(=O)Cn1c(=O)n(Cc2ccc3c(c2)OCO3)c(=O)c2oc3ccccc3c21	DT40 TDP1 CPT 4.1µM, DT40 TDP1 no CPT 8.2µM (no result: IL-1B inflam inh, S-ASM inh)
Cc1ccc(C2C3CN(C(C)C)CC=C3C(C#N)=C(N)C2(C#N)C#N)cc1 (stereo unspecified)	DT40 TDP1 CPT 15.8µM, DT40 TDP1 no CPT 12.6µM
CC(C)/C=N/Nc1nc(-c2ccc(Br)cc2)cs1	TGFb inhibitor inconclusive, DT40 TDP1 CPT 23.1µM, DT40 TDP1 no CPT 16.4µM
CCOC(=O)c1c(C)oc2c1c(CN1CCN(CCO)CC1)c(O)c1ccccc12	IL-1B inflam inh -98, DT40 TDP1 CPT inconclusive, DT40 TDP1 no CPT inconclusive
CCn1cc(/C=C(\NC(=O)c2ccccc2)C(=O)N2CCOCC2)c2ccccc21	none
COc1ccc(N2CCN(CCNC(=O)Nc3cc(Cl)ccc3OC)CC2)cc1	DT40 TDP1 CPT inconclusive, DT40 TDP1 no CPT inconclusive
CCc1nccn1S(=O)(=O)c1cc(OC)ccc1OC	none
COc1cc(/C=C/C(=O)O)ccc1O	none
Cc1ccc(S(=O)(=O)c2nnn(CC(=O)Nc3ccccc3C)c2N)cc1	TGFb inhibitor inconclusive (no result: IL-1B inflam inh, S-ASM inh)
CCn1c2ccccc2c2cc(NC(=O)C(C)OC(=O)c3ccc(NC(=O)CC#N)cc3)ccc21 (stereo unspecified)	TGFb inhibitor inconclusive, DT40 TDP1 CPT inconclusive, DT40 TDP1 no CPT inconclusive
O=C1c2cccc3c2[C@H](CCC3)CN1[C@@H]1CN2CCC1CC2	DT40 TDP1 CPT 17µM, DT40 TDP1 no CPT 15µM (no result: HepG2 viability, IL-1B inflam inh, TGFb inhibitor, S-ASM inh)
Cc1ccc(NC(=O)C(Cc2ccccc2)NS(=O)(=O)c2ccc3c(c2)CCC(=O)N3)cc1 (stereo unspecified)	none (no result: IL-1B inflam inh, S-ASM inh)
CCCN(C(=O)C1CSC2(C)CCC(=O)N12)c1c(N)n(Cc2ccccc2)c(=O)[nH]c1=O (stereo unspecified)	none
CCOc1ccc(NC(=O)N2CCN(c3ccc(Cl)c(Cl)c3)CC2)cc1	DT40 TDP1 CPT inconclusive, DT40 TDP1 no CPT 1.3µM (no result: IL-1B inflam inh, TGFb inhibitor, S-ASM inh)
CC(NC(=O)c1ccco1)c1nc(-c2ccc(Cl)cc2)no1 (stereo unspecified)	DT40 TDP1 CPT inconclusive, DT40 TDP1 no CPT 20.6µM
COc1cccc2sc(N(CCCN(C)C)C(=O)c3ccc(S(=O)(=O)N4CCCc5ccccc54)cc3)nc12	IL-1B inflam inh -50, TGFb inhibitor inconclusive, DT40 TDP1 CPT inconclusive, DT40 TDP1 no CPT inconclusive
OCCCn1c(-c2ccccc2)csc1=Nc1ccccc1	DT40 TDP1 CPT 23µM, DT40 TDP1 no CPT 16µM
Cc1nc(C)c(C(=O)Nc2cccc(F)c2)s1	none
CCN1CCN(c2oc(-c3ccc(COc4ccccc4C)o3)nc2C#N)CC1	DT40 TDP1 CPT inconclusive, DT40 TDP1 no CPT inconclusive (no result: IL-1B inflam inh, S-ASM inh)
CN(Cc1ccc(C(C)(C)C)cc1)C(=O)C1CSC2(C)CCC(=O)N12 (stereo unspecified)	DT40 TDP1 CPT 16µM, DT40 TDP1 no CPT inconclusive
Cc1c(O)c(CN2CCCCC2)cc2c1oc(=O)c1ccccc12	IL-1B inflam inh inconclusive, DT40 TDP1 CPT inconclusive, DT40 TDP1 no CPT 25.9µM
O=C(NNC(=S)NCc1ccccc1)c1ccc(Br)cc1	DT40 TDP1 CPT inconclusive, DT40 TDP1 no CPT inconclusive
COCCNc1ncnc2c1ncn2[C@H]1CN(CCc2ccccc2)C[C@@H](CO)O1	none (no result: S-ASM inh)
Cc1ccccc1N1CCN(S(=O)(=O)C[C@]23CCC(CC2NC(=O)[C@@H](N)CCS(C)(=O)=O)C3(C)C)CC1 (stereo partly specified)	none
COc1ccc(C)cc1Nc1n[n+](-c2ccccc2)c(-c2ccc(NC(C)=O)cc2)s1	DT40 TDP1 CPT inconclusive
O=C(N=Nc1c(O)[nH]c2ccc(Br)cc12)c1ccco1	DT40 TDP1 no CPT inconclusive (no result: S-ASM inh)
CC(=O)CC/C=C(\C)CC/C=C(\C)CC/C=C(\C)CCC=C(C)C	none (no result: HepG2 viability, IL-1B inflam inh, TGFb inhibitor, S-ASM inh)
NS(=O)(=O)c1ccc(NC(=O)COC(=O)c2ccc(S(=O)(=O)N3CCOCC3)cc2)cc1	none
CC1(C)C[C@H](O)[C@]2(CO)[C@H](O)C[C@]3(C)C(=CCC4[C@@]5(C)CC[C@H](O)C(C)(C)C5CC[C@]43C)[C@@H]2C1 (stereo partly specified)	HepG2 viability 11µM, TGFb inhibitor inconclusive, DT40 TDP1 CPT inconclusive, DT40 TDP1 no CPT 23µM
COc1ccccc1OCCNC(=O)/C=C/c1ccc([N+](=O)[O-])cc1	none
O=C(CC1C[C@H](C(=O)N2CCOCC2)[C@@]2(CCC3CCCC3)c3[nH]c4ccccc4c3CCN2C1=O)NCc1ccco1 (stereo partly specified)	IL-1B inflam inh inconclusive, DT40 TDP1 CPT 21µM, DT40 TDP1 no CPT inconclusive
CCSc1nnc2c(n1)OC(CC)N(C(C)=O)c1ccccc1-2 (stereo unspecified)	none (no result: IL-1B inflam inh, S-ASM inh, DT40 TDP1 CPT, DT40 TDP1 no CPT)

High-throughput results: PubChem, National Center for Advancing Translational Sciences (NCATS)
